Only a selection was taken, and hits are over-represented in it overall.
RBX1-CUL1 inh: human ROC1-CUL1 E3 ligase inhibition; 140,000 compounds, 0.6% hits; P62877+Q13616; inhibition, % at 10 µM; in vitro K48 di-Ub FRET, acceptor:donor ratio, 45 min; AID 1347404; in the data active = inhibition above about 25%
Target sequence (P62877 whole entry, looked up): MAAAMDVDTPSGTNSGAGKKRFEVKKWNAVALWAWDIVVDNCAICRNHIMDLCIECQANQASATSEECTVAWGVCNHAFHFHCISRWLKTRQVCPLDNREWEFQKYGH
Target sequence (Q13616 whole entry, looked up): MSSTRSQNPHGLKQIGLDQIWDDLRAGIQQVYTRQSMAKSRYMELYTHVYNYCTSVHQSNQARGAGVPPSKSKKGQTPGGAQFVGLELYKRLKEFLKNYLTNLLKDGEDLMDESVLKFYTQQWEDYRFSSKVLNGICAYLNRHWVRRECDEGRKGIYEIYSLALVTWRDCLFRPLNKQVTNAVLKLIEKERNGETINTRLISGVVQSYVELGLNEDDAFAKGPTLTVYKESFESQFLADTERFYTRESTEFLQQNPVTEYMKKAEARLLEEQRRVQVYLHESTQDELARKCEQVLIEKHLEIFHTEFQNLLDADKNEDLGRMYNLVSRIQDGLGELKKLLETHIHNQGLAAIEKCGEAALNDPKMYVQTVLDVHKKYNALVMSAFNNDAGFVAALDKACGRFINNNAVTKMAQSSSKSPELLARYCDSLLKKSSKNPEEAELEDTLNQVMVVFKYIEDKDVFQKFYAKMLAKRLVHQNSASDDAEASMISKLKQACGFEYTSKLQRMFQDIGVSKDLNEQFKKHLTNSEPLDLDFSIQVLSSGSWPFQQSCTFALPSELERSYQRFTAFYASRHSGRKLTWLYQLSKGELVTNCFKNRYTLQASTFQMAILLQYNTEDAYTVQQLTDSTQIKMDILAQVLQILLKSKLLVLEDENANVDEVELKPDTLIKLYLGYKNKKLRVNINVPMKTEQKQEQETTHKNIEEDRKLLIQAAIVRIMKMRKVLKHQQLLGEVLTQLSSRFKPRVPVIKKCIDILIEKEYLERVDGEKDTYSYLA
Starred values were filed as active, the others as inactive.

SMILES	RBX1-CUL1 inh
CC1=NC2=NC(=O)/C(=C/c3ccc(Br)cc3)N2C(=O)C1	79.2*
COc1cc2c(cc1OC)C(=O)CCS2	0.1
CCOc1cc(/C=C2/SC(=O)N(C(C)C)C2=O)c(Br)cc1OCC(=O)Nc1ccccc1	1.6
O=C(CCCC(=O)NNC(=O)C1CC1)NNC(=O)C1CC1	-3.5
COc1cc(/C=c2\sc3n(c2=O)C(c2ccccc2)C2=C(N=3)c3ccccc3CC2)cc(OC)c1O (configuration not stated)	4.6
CC1CCc2c(sc3nc(SCc4ccc5c(c4)OCO5)nc(N)c23)C1 (configuration not stated)	11.6
N#CC1C(=N)Oc2cc(O)c(C=Nc3cc(C(F)(F)F)ccc3Cl)cc2C1c1ccco1 (configuration not stated)	85.2*
Cc1ccc(OCCCOc2c(Cl)cc(Cl)cc2/C=C2\C(=O)NN(c3ccccc3)C2=O)cc1	77.4*
COc1cc2c(cc1OC)C(COc1ccc3c(C)cc(=O)oc3c1)N(C(=O)C(C)C)CC2 (configuration not stated)	-3.7
Cc1ccc2c(c1)C(=O)C(C(c1ccccc1Cl)C1C(=O)Oc3ccc(C)cc3C1=O)C(=O)O2 (configuration not stated)	63.3*
CN(C)CCOc1ccc2c(c1)C(=O)c1ccccc1CS2	100.6*
CCOC(=O)c1c(NC(=O)CCC(=O)O)sc(C)c1-c1ccc(CC(C)C)cc1	91.3*
CCCCN1C(=O)C(=Cc2cccs2)C(=O)N(CCCC)C1=S	4.0
O=S(=O)(O)c1cccc2cc(O)ccc12	8.6
O=C(Nc1cc2nn(-c3ccccc3)nc2cc1Cl)c1ccc(Br)cc1	-5.7
COC(=O)c1ccc(/C=c2\sc3n(c2=O)C(c2ccc(Cl)cc2Cl)C2=C(N=3)c3ccccc3CC2)cc1 (configuration not stated)	-5.6
O=C(O)COc1ccccc1/C=N/NC(=O)CSc1nc2ccccc2n1Cc1ccccc1	1.2
CC(=O)Cc1ccccc1/C=C1\OC(=O)c2ccccc21	8.1
Nc1c(Cl)cc2nn(-c3ccccc3)nc2c1Br	31.2*
COc1ccc(C(=O)N2CCN(C(=O)COc3ccc(Br)cc3)CC2)cc1OC	-2.5
O=C(OCc1ccccc1NC(=S)c1cccs1)c1cccs1	-0.8
COc1ccc(O)c(CN2CCC3(CC2)c2ccccc2[C@@H](NC(=O)Cc2cccs2)[C@@H]3OC)c1	-2.6
COc1cc(NCCCCCCCN)c2ncccc2c1	-3.3
CCc1ccc(S(=O)(=O)NCC(=O)O)cc1	6.7
CCOC(=O)c1cccc(NC(=O)CCS(=O)(=O)c2ccc(Br)s2)c1	-9.0
SMILES	RBX1-CUL1 inh
COc1cccc(/C=C2/SC(=O)N(CC(=O)N3CCc4ccccc4C3)C2=O)c1OCC(=O)O	8.9
O=c1[nH]c2ccccc2c(-c2ccccc2)c1Sc1nc2ccccc2o1	1.5
Cc1ccc2nc(N3C(=O)C(=O)C(C(=O)c4cc5ccccc5o4)C3c3ccccc3)sc2c1 (configuration not stated)	-3.2
O=[N+]([O-])c1cc(-c2ccncn2)sc1[N+](=O)[O-]	40.7*
O=C(Nc1ccc(Oc2ccccc2)cc1)c1ccncc1	3.5
Cc1cc(O)ccc1NS(=O)(=O)c1ccccc1	9.4
Nc1ccc(S(=O)(=O)N2CCc3ccccc32)cc1	5.3
CC1=C(C#N)c2nc(N)c(C#N)c(C)c2/C1=C\c1ccc(F)cc1	-5.5
COC12C=CC(CC1)C1C(=O)c3cccc(O)c3C(=O)C12 (configuration not stated)	1.4
O=C(NNC(=O)c1cc2cc(Br)ccc2oc1=O)c1ccncc1	5.4
COc1cccc(C(C2C(=O)Oc3ccc(C)cc3C2=O)C2C(=O)Oc3ccc(C)cc3C2=O)c1 (configuration not stated)	-5.6
O=C1NN(c2ccc(Cl)cc2)C(=O)/C1=C/c1ccc(O)cc1	2.0
Nc1cccc(C(=O)OCC(=O)c2ccccc2)c1	-6.1
O=C(Nc1ccc(OCCOc2ccccc2)cc1)c1ccco1	13.2
O=C(Oc1ccc(N2C(=O)CCC2=O)cc1)c1ccccc1	2.3
O=C(CSc1n[nH]c(-c2ccccc2)n1)c1ccc(O)c(O)c1	27.0*
O=C1C(=Cc2ccc(O)c(Br)c2)C(=O)c2ccccc21	-5.5
Cc1cccc(N=C2NC(=O)/C(=C\c3ccc(OCc4ccccc4)cc3)S2)c1	-0.7
O=C(N/N=C1/CC2C=CCC12)c1ccc(Br)o1 (configuration not stated)	7.0
O=c1/c(=C\c2ccco2)sc2n1C(c1cccs1)C1=C(N=2)c2ccccc2CC1 (configuration not stated)	28.1*
CCOc1cc(-c2ccc(OC(=O)c3ccccc3Cl)c(OC)c2)cc(=O)c2c(C)oc(C)c12	-14.9
CCC(NC(=O)NC1CCCCC1)(C(F)(F)F)C(F)(F)F	2.7
COC(=O)c1cccc(-c2ccc(/C=C3/C(=O)NN(c4ccc(C)cc4)C3=O)o2)c1	14.8
CCOC(=O)NC(=O)c1cc2cc(Br)ccc2oc1=O	-0.4
OCc1ccc(C#Cc2ccccc2)o1	80.9*
SMILES	RBX1-CUL1 inh
CCOc1ccc(/C=C2/C(=O)NN(c3cccc(F)c3)C2=O)cc1OC	-4.8
C=CCN1C(=O)NC(=O)/C(=C/c2cc(I)cc(I)c2OC)C1=O	-6.8
Cc1ccc(NC(=O)CSc2nc(-c3ccco3)nc3cc(=O)[nH]n23)cc1C	0.3
C(/C=C/c1cccc2ccccc12)=C\c1ccccc1	-5.3
CC(C)Oc1ccc(CC2=NC(=S)NC2=O)cc1	3.6
Cc1nc(-n2nc(C)c(Cc3ccc4c(c3)OCO4)c2C)sc1C(=O)Nc1cccc(Cl)c1	2.4
CCOC(=O)c1c(NC(=O)c2cccs2)sc(C)c1-c1ccc(OC)cc1	3.5
Cc1ccc(N2C(=O)/C(=C/c3cc(C)n(-c4cccc(C(=O)O)c4)c3C)C(=O)N(C)C2=S)cc1	33.8*
O=C(CSc1nc2scc(-c3ccco3)c2c(=O)n1-c1ccccc1)c1ccc(F)cc1	96.9*
Cc1ccc(/C=C2/C(=O)N(C)C(=S)N2C)cc1	-7.2
O=C1CCC(CCC(=O)NC2(c3ccccc3)CC2)(Cc2ccc(F)cc2)N1 (configuration not stated)	4.4
CCC(C)OC(=O)/C(C#N)=C\c1ccc(-c2ccccc2Cl)o1 (configuration not stated)	-3.4
O=C(Nc1ccc(S(=O)(=O)Nc2ccc(Cl)nn2)cc1)c1ccc(COc2cc(Cl)ccc2Cl)o1	35.1*
CS(=O)(=O)C#Cc1ccccc1	51.8*
COc1cccc2c1Oc1nc(-c3ccccc3)nc(SCC(=O)Nc3ccccc3)c1C2	-6.3
N#Cc1cnn(-c2ncnc3c2nnn3Cc2ccccc2)c1N	-5.2
Fc1ccc(Nc2nc(Nc3ccc(F)cc3F)nc(N3CCOCC3)n2)cc1	-3.5
Cc1[nH]n(-c2ccccc2)c(=O)c1C(C[N+](=O)[O-])c1ccc(Br)cc1 (configuration not stated)	69.7*
Cn1cc(-c2ccnc(NCc3ccc(C#N)cc3)n2)cn1	13.5
COc1cc(C(c2c(C)[nH]n(-c3ccccc3)c2=O)c2c(C)[nH]n(-c3ccccc3)c2=O)ccc1C	-17.4
Fc1ccc(/C=C/c2nn3c(-c4ccco4)nnc3s2)cc1	9.4
CCNC(=O)N1CCNC(=O)C1CC(=O)Nc1ccc(F)cc1 (configuration not stated)	-4.3
O=C1C(Cl)=C(N2CCN(S(=O)(=O)c3ccc(F)cc3)CC2)C(=O)c2ccccc21	63.9*
CCN1C(=O)CCNc2ccccc21	-9.6
COc1cc(/C=C2/C(=O)NN(c3ccccc3)C2=O)ccc1OCC(=O)Nc1cccc(C)c1	-1.8
SMILES	RBX1-CUL1 inh
Cc1[nH]n(-c2ccccc2)c(=O)c1C(c1ccc(-c2ccc(Br)cc2)o1)c1c(C)[nH]n(-c2ccccc2)c1=O	-9.3
OC(COc1cccc(CNCCc2ccccc2F)c1)CN1CCOCC1 (configuration not stated)	4.0
O=C(CCc1n[nH]c2c1CCCC2)N1CCC2(CCCN(CC3CC3)C2)C1 (configuration not stated)	-3.7
CCOC(=O)C(N)=NNC(=O)c1ccccc1	-13.0
CSc1nsc(SCCC(=O)Nc2ccccc2)n1	-4.2
CS(=O)(=O)CCC(C(=O)Nc1cccc(C(F)(F)F)c1)N1Cc2ccccc2C1=O (configuration not stated)	5.7
COc1ccc(OC)c(NC(=O)c2cc(CN3CCCC3)on2)c1	0.8

Bioassay records from PubChem BioAssay.
